In PubChem BioAssay (NCI):
About 83,000 compounds went through this panel and 20% of them were active in at least one assay; those are over-represented in the sample as a whole.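 Percent growth is the endpoint: 0 to 100 indicates growth inhibition (40 means 60% inhibition), 0 means no net growth, and negative values indicate cell death.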 A number with no mark means an inactive call. Activity calls are given as the source filed them. The calls were made as follows: active = growth percent below 10; inactive = the rest.

Key:
Assay in all cases: NCI-60 one-dose screen, 48 h (100 = growth as untreated, 0 = no growth, -100 = all killed)
Settings in all cases: 10 µM unless noted
[1] = test system: NCI-H23 lung
[2] = test system: NCI-H226 lung
[3] = test system: NCI-H322M lung
[4] = test system: HOP-62 NSCLC
[5] = test system: NCI-H460 lung
[6] = test system: HOP-92 NSCLC
[7] = test system: NCI-H522 lung
[8] = test system: A549/ATCC NSCLC
[9] = test system: 786-0 renal
[10] = test system: COLO 205 colon
[11] = test system: DU-145 prostate
[12] = test system: K-562 leukemia
[13] = test system: MALME-3M melanoma
[14] = test system: MDA-MB-231 breast
[15] = test system: RXF 393 renal
[16] = test system: SF-268 CNS
[17] = test system: SF-295 CNS
[18] = test system: SF-539 CNS
[19] = test system: UACC-257 melanoma
[20] = test system: M14 melanoma

Structure (SMILES) | growth [1] | growth [2] | growth [3] | growth [4] | growth [5] | growth [6] | growth [7] | growth [8] | growth [9] | growth [10] | growth [11] | growth [12] | growth [13] | growth [14] | growth [15] | growth [16] | growth [17] | growth [18] | growth [19] | growth [20]
CC1(C)C=CC[C@]2(C)[C@H]3CC[C@@H]4[C@H]5[C@H](C(=O)/C=C/c6cccnc6)CC[C@]5(CO)CC[C@@]4(C)[C@]3(C)CC[C@@H]12 | -60% (active) | -54.1% (active) | 9.88% (active) | -81.3% (active) | -62.4% (active) | -92.7% (active) | -73.7% (active) | -41.5% (active) | -59.8% (active) | -71.9% (active) | -94.2% (active) | -29.3% (active) | -85% (active) | -77.6% (active) | -86.7% (active) | -57.6% (active) | -91.4% (active) | -96.2% (active) | -49.7% (active) | -74.4% (active)
C=C(C)[C@@H]1CC[C@]2(C)[C@H](CC=C3[C@@H]4CC(C)(C)CC[C@]4(C(=O)OC)CC[C@]32C)[C@@]1(C)CC/C(N)=N/O | 8.68% (active) | 2.13% (active) | 85.6% | 79.3% | 74.9% | 45.9% | 33.5% | -28.8% (active) | 66.6% | 35.6% | 75.1% | 23.9% | 58.9% | 66.1% | -49.4% (active) | 67.9% | 33.6% | 65.3% | -32.1% (active) | 43.8%
CC[C@H](CC[C@@H](C)[C@H]1CC[C@H]2[C@@H]3/C(=C/c4cccnc4)C(=O)C4=CC(=O)CC[C@]4(C)[C@H]3CC[C@]12C)C(C)C | 69.3% | 87.5% | 98.4% | 99.2% | 98.5% | 81.6% | 91% | 54.4% | 105% | 113% | 103% | 76.4% | 97.6% | 95.2% | 91.2% | 103% | 86.5% | 105% | 87.8% | 88%
O=C1CCCC=CC[C@H]2C=C(Cl)C(=O)C2=CC[C@H](CCCCC(F)(F)F)OC(=O)CCCC=CC[C@H]2C=C(Cl)C(=O)C2=CC[C@H](CCCCC(F)(F)F)OC(=O)CCCC=CC[C@H]2C=C(Cl)C(=O)C2=CC[C@H](CCCCC(F)(F)F)O1 | 65.2% [6.25 µM] | 113% [6.25 µM] | 99.1% [6.25 µM] | 85.9% [6.25 µM] | 89.6% [6.25 µM] | 126% [6.25 µM] | 34.4% [6.25 µM] | 93.7% [6.25 µM] | 108% [6.25 µM] | 80% [6.25 µM] | 62.4% [6.25 µM] | 32.1% [6.25 µM] | 106% [6.25 µM] | 51.5% [6.25 µM] | 86% [6.25 µM] | 82.8% [6.25 µM] | 107% [6.25 µM] | 93% [6.25 µM] | 79.3% [6.25 µM] | 59.5% [6.25 µM]
C=C1CC[C@@H](C(=O)OC)Cc2nc(C)ccc21 | 97% | 103% | 109% | 106% | 106% | 106% | 86.4% | 98.5% | 101% | 117% | 119% | 101% | 105% | 108% | 118% | 109% | 98.4% | 99.3% | 94.4% | 105%
O=C1/C(=C\c2ccc(Br)o2)SC(=S)N1CCc1ccc(O)cc1 | 49.7% | 97.3% | 88.3% | 83.5% | 107% | 55.3% | 37.8% | 100% | 78.7% | 97.8% | 43% | 65.6% | 69% | 53.2% | 51.9% | 96% | 94.9% | 52.3% | 77.2% | 73.7%
CCOC(=O)N1CCN(CCCCOc2ccc(C(C)(C)CC)cc2)CC1 | 89.4% | 88.5% | 113% | 100% | 105% | 86.3% | 77.8% | 95.7% | 99.7% | 105% | 104% | 68.1% | 92.3% | 102% | 111% | 105% | 98.4% | 104% | 94% | 87.9%
